What was measured:
Test in all cases: PBM binding z-score (relative to random genomic background probes); higher = stronger binding; sequences stand for … in GC…GCGATTGACAGCGTAGAATGAAGG
[1] = test system: FXR:RXRa (NR concentration 270 nM, RXRa partner concentration 90 nM)
Procedure, shortened: (§1)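 Custom Agilent 4×180K protein-binding microarrays carried double-stranded probes, each with a 34-nt variable region. These regions held direct-repeat seeds, single-nucleotide variants, half-site ablations and random human genomic background sequences. Ligand-free nuclear receptor dimers were incubated on the arrays for 1 h, antibodies against each partner (one per run) detected binding, and scanned fluorescence was regression-normalized. Binding z-scores take the random background probes as reference.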

[2] = test system: LXRa:RXRa (NR concentration 270 nM, RXRa partner concentration 90 nM)
Procedure, shortened: as §1

[3] = test system: LXRa homodimer (NR concentration 270 nM)
Procedure, shortened: as §1

[4] = test system: LXRb:RXRa (NR concentration 270 nM, RXRa partner concentration 90 nM)
Procedure, shortened: as §1

[5] = test system: LXRb homodimer (NR concentration 270 nM)
Procedure, shortened: as §1

[6] = test system: PPARa:RXRa (NR concentration 270 nM, RXRa partner concentration 90 nM)
Procedure, shortened: as §1

[7] = test system: PPARg:RXRa 270nM:90nM, anti-RXR (NR concentration 270 nM, RXRa partner concentration 90 nM)
Procedure, shortened: as §1

[8] = test system: PPARg:RXRa 30nM:10nM, anti-RXR (NR concentration 30 nM, RXRa partner concentration 10 nM)
Procedure, shortened: as §1

[9] = test system: PPARg:RXRa 90nM:30nM, anti-RXR (NR concentration 90 nM, RXRa partner concentration 30 nM)
Procedure, shortened: as §1

[10] = test system: PPARg:RXRa DBDmut IVT, anti-RXR (DBD mutation: RXRa K156A/R161A, NR concentration 270 nM, RXRa partner concentration 90 nM)
Procedure, shortened: as §1

[11] = test system: PPARg:RXRa IVT, anti-PPARg (NR concentration 270 nM, RXRa partner concentration 90 nM)
Procedure, shortened: as §1

[12] = test system: PPARg DBDmut:RXRa IVT, anti-PPARg (DBD mutation: PPARg1 K132A/R137A, NR concentration 270 nM, RXRa partner concentration 90 nM)
Procedure, shortened: as §1

[13] = test system: PPARg DBDmut IVT, anti-PPARg (DBD mutation: PPARg1 K132A/R137A, NR concentration 270 nM)
Procedure, shortened: as §1

[14] = test system: PPARg homodimer (NR concentration 180 nM)
Procedure, shortened: as §1

[15] = test system: PXR:RXRa (NR concentration 270 nM, RXRa partner concentration 90 nM)
Procedure, shortened: as §1

[16] = test system: PXR homodimer (NR concentration 270 nM)
Procedure, shortened: as §1

[17] = test system: RARa:RXR (NR concentration 270 nM, RXRa partner concentration 90 nM)
Procedure, shortened: as §1

[18] = test system: RARa homodimer (NR concentration 270 nM)
Procedure, shortened: as §1

[19] = test system: RARb:RXRa (NR concentration 270 nM, RXRa partner concentration 90 nM)
Procedure, shortened: as §1

Sequence | PBM binding z-score [1] | PBM binding z-score [2] | PBM binding z-score [3] | PBM binding z-score [4] | PBM binding z-score [5] | PBM binding z-score [6] | PBM binding z-score [7] | PBM binding z-score [8] | PBM binding z-score [9] | PBM binding z-score [10] | PBM binding z-score [11] | PBM binding z-score [12] | PBM binding z-score [13] | PBM binding z-score [14] | PBM binding z-score [15] | PBM binding z-score [16] | PBM binding z-score [17] | PBM binding z-score [18] | PBM binding z-score [19]
ATCGAACGGTCGAGGTGAGTATAGAGAAAGGGAA | -0.0198 | -0.0653 | -0.353 | -0.34 | -0.587 | 0.105 | -0.114 | -0.342 | -0.333 | -0.731 | 0.523 | 0.835 | -0.166 | 0.13 | -0.26 | -0.544 | -0.1 | -0.343 | 1.19
CAAACTAGGTCAAAGGTCAAGGTCGAGCCAACCA | 8.28 | 7.09 | 5.12 | 6.8 | 2.23 | 7.68 | 11.5 | 15.3 | 14.1 | 9.03 | 9.29 | 6.79 | 5.8 | 7.67 | 7.26 | 1.52 | 8.89 | 3.88 | 5.76
ATCTCTAGGTGAAAGTTCAGTGAATCCCGAGGAT | 1.41 | 1.98 | 1.24 | 1.43 | 0.429 | 5.61 | 9.55 | 9.07 | 11.4 | 5.35 | 6.32 | 1.5 | 0.994 | 1.52 | 2.87 | 1.57 | 2.87 | 0.586 | 3
TCTTGTTGATCAAAGGTTAAGAAAGCCGAAGCCT | 1.37 | 2.26 | 0.368 | 2.11 | 0.469 | 3.71 | 6.29 | 5.57 | 6.85 | 1.8 | 2.11 | 1.32 | 0.442 | 1.36 | 1.74 | 0.07 | 2.31 | 0.624 | 2.04
CTAACTAGGTCACGAAAGGTCAAAGTCGAATGAC | 7.37 | 8.22 | 7.7 | 7.44 | 2.3 | 6.57 | 8.24 | 7.33 | 8.68 | 8.88 | 9.03 | 2.32 | 2.06 | 5.96 | 6.97 | 3.14 | 7.47 | 2.75 | 5.6
AGTCAAAGTTCACTAGGCAACGTAAGATTCAGCT | 5.28 | 5.12 | 2.72 | 2.89 | 0.757 | 4.5 | 6.21 | 3.31 | 5.38 | 1.55 | 3.93 | 1.31 | 0.663 | 1.75 | 3.81 | 2.09 | 3.04 | 0.611 | 4.78
CAAACTAGGTCACGAGGTCAAAGTCCGCTTCCCG | 7.24 | 6 | 5.08 | 5.41 | 1.09 | 6.85 | 8.27 | 7.29 | 8.74 | 8.56 | 9.04 | 2.5 | 3.48 | 3.45 | 6.15 | 3.42 | 6.91 | 1.34 | 5.48
CGTCCAAGGTCAGCAGGTCAGAGAAAGCGACGTG | 6.51 | 4.01 | 0.793 | 3.26 | -0.208 | 4.78 | 5.15 | 1.61 | 3.69 | 3.52 | 3.72 | 0.0227 | -0.591 | 6.44 | 4.02 | 0.651 | 5.74 | 2.67 | 5.39
CGGACTGGGGCAAAGGTTACCATACTCAGTACGA | 1.68 | 1.67 | -0.108 | 2.34 | -0.125 | 6.02 | 9.26 | 9.67 | 11.7 | 6.11 | 6.8 | 0.377 | 0.924 | 1.68 | 2.76 | -0.252 | 3.88 | 0.372 | 2.42
CCTACTGGGCCAAAACGGTCATTGATGCCGATAA | -0.421 | -0.427 | 0.0364 | -0.333 | -0.867 | 0.309 | 0.904 | -0.186 | 0.162 | 2.93 | 2.65 | 0.0613 | 0.25 | 0.299 | -0.497 | -0.344 | -0.365 | -0.523 | 0.875
TCATATAGGTTAAGGTGAAAGTCGAACGATATGA | 2.27 | 1.59 | 0.00535 | 1.55 | 0.204 | 3.44 | 4.61 | 4.32 | 4.87 | 4.9 | 4.89 | 1.69 | 1.29 | 1.49 | 1.04 | -0.203 | 2.19 | 0.984 | 2.49
ACTAGGAGGACAAAGGTCAGAGCTACGCCAGTGA | 4.32 | 4.18 | 1.5 | 3.58 | 0.612 | 5.33 | 8.36 | 7.87 | 8.99 | 2.03 | 4.63 | 0.268 | -0.394 | 4.52 | 3.9 | 0.46 | 5.08 | 2.86 | 4.54
CAAACTAGGTCAAGAGGTCAAAGGCCGCTTCCCG | 7.41 | 6.17 | 5.69 | 5.21 | 1.49 | 6.45 | 8.47 | 7.55 | 9.13 | 8.35 | 8.52 | 6.15 | 3 | 8.5 | 6.37 | 2.72 | 8.18 | 4.57 | 5.58
GCTATTAGGTGAAAGGGCAACCGAATGATTCTCG | 0.916 | 1.33 | -0.0501 | 1.25 | -0.402 | 5.57 | 8.6 | 8.54 | 9.84 | 6.66 | 6.05 | 0.769 | 0.0827 | 1.6 | 1.48 | 0.0465 | 2.47 | 0.772 | 2.48
GATACAGGGTGAGCTAGAGGCCAGAGTATGGAAA | -0.454 | -0.464 | -0.638 | -0.678 | -1.4 | 0.23 | -0.0418 | -0.29 | -0.422 | 0.274 | 0.614 | -0.0983 | -0.828 | -0.261 | -0.31 | -0.845 | 0.0105 | -0.483 | 0.744
GCTTACGGGTCAAAGGTTATGGCATGAATAGAAT | 6.72 | 5.85 | 0.622 | 5.65 | 0.792 | 6.79 | 9.38 | 9.74 | 10.5 | 5.17 | 5.79 | 1.49 | 1.1 | 3.11 | 6.13 | 0.477 | 8.41 | 1.41 | 4.56
ATATGTAGGTTAAGGGTCATGCAGGTTGGTTCGC | 4.83 | 4.77 | 2.17 | 4.13 | 1.3 | 6.71 | 10.2 | 10.9 | 11.9 | 7.69 | 7.88 | 4.88 | 2.56 | 5.05 | 5.37 | 2.16 | 6.47 | 2.37 | 3.73
